The record followed here is PubChem BioAssay (EPA / NIEHS).

Structures are written as SMILES. Where “and” joins values, the source holds several entries; their conditions need not be identical. Equal entries are not always repeated. Calls of active or inactive are those of the source. The calls were made as follows: active = hit-call score of the fitted dose curve at least 0.9, where 1 is the maximum; inactive = score below 0.9.

Read-out in this assay: Intercellular Adhesion Molecule 1 (ICAM1), ICAM1 (gene 3383)
The experiment in a line: BSK_BF4T_ICAM1: BioMAP Diversity Plus: BF4T Assay for Intercellular Adhesion Molecule 1 (ICAM1) Biomarker Activity (AID 2284260). To be noted: primary human bronchial epithelial cells with fibroblasts. The procedure: BSK_BF4T is a cell-based, multiplexed-readout assay that uses bronchial epithelial cells and dermal fibroblasts, a human vascular primary cell, with measurements taken at 24 hours after chemical dosing in a microplate: 96-well plate.BSK_BF4T_ICAM1 is an assay component measured in the BSK_BF4T assay. It measures ICAM-1 antibody related to regulation of gene expression using ELISA technology.Data from the assay component BSK_BF4T_ICAM1 was analyzed at the endpoint, BSK_BF4T_ICAM1, in the positive analysis fitting direction relative to DMSO as the negative control and baseline of activity. Using a type of binding reporter, gain or loss-of-signal activity can be used to understand protein changes. To generalize the intended target to other relatable targets, this assay endpoint is annotated to the 'cell adhesion molecules' intended target family, where the subfamily is 'Immunoglobulin CAM'.
The levels of cell surface (or secreted, indicated by the prefix "s") biomarker endpoints were measured by ELISA. Overt cytotoxicity to cells in confluent adherent cultures (all systems other than the BT system) was assessed by measuring total protein levels using sulforhodamine B (SRB) staining in parallel cultures at the time of biomarker measurements, indicated as SRB endpoints. For proliferation assays for adherent cell types, individual cell types are cultured at sub-confluence and relative cell numbers quantified by SRB staining at time points optimized for each system (48 h: 3C and CASM3C systems; 72 h: BT and HDF3CGF systems; 96 h: SAg system). SRB was performed by staining cells with 0.1% SRB after fixation with 10% TCA and reading wells at 560 nm.Viability and proliferation of PBMC (T cells) was quantified by Alamar Blue reduction for the SAg and BT systems. For PBMC viability (referred to as PBMC Cytotoxicity within the assay endpoint names), cells were plated (75,000/well in a 96-well plate) and then chemical samples added for 1 h before addition of activators, SEB and TSST-1 (20 ng/mL final concentration each). Cells were incubated for 90 h. Then, Alamar Blue (20 uL/well) (Invitrogen, Cat DAL1100) was added for 6 h, and the plates were read with a fluorescence microplate reader at 546/580 nm (excitation/emission). For PBMC proliferation, cells were plated and activated as above but incubated for only 16 h prior to addition of Alamar Blue. Plates were read after 6 h.
Regarding `C=CC(=O)OCCC(F)(F)C(F)(F)C(F)(F)C(F)(F)C(F)(F)C(F)(F)C(F)(F)C(F)(F)F`, the outcome was inactive.

Take `O=P(O)(O)CCC(F)(F)C(F)(F)C(F)(F)C(F)(F)C(F)(F)C(F)(F)F`: the outcome was inactive.

Usually AC50 stands for the concentration giving half of the maximal activity seen. Consider `O=C(O)C(F)(F)OC(F)(F)C(F)(F)OC(F)(F)C(F)(F)OC(F)(F)C(F)(F)C(F)(F)C(F)(F)F`, for which the AC50 was 8.19 µM (active) and 7.58 µM (active).

With `O=S(=O)(O)C(F)(F)C(F)(F)C(F)(F)C(F)(F)C(F)(F)C(F)(F)C(F)(F)C(F)(F)C(F)(F)C(F)(F)F`, the outcome was inactive.

`O=C(O)CCC(F)(F)C(F)(F)C(F)(F)C(F)(F)C(F)(F)C(F)(F)F`: the result was inactive.

In the case of `O=C(O)CCC(F)(F)C(F)(F)C(F)(F)C(F)(F)C(F)(F)F`, the outcome was inactive.

As for `CN(CCO)S(=O)(=O)C(F)(F)C(F)(F)C(F)(F)C(F)(F)C(F)(F)C(F)(F)C(F)(F)C(F)(F)F`, the result was inactive.

Take `CN(Cc1cnc2nc(N)nc(N)c2n1)c1ccc(C(=O)N[C@@H](CCC(=O)O)C(=O)O)cc1`: the result was inactive.

In the case of `OCC(F)(F)C(F)(F)C(F)(F)C(F)(F)C(F)(F)C(F)(F)C(F)(F)C(F)(F)C(F)(F)C(F)(F)C(F)(F)F`, the outcome was inactive.

With `O=C(CC(=O)C(F)(F)C(F)(F)C(F)(F)F)c1cccs1`, the AC50 was 20 µM (active) and 18.8 µM (active).

With `O=P(O)(O)CCC(F)(F)C(F)(F)C(F)(F)C(F)(F)C(F)(F)C(F)(F)C(F)(F)C(F)(F)F`, the outcome was inactive.
